Measurements published in PubChem BioAssay (NCATS).
Calls of active or inactive are those of the source. Calls come from the whole dose curve; as a rule, active = well fitted activation curve with a large enough effect; inconclusive = small, poorly fitted or top-dose-only effect; inactive = no such curve, though single readings can be large or run the other way.

Target: Cytochrome P450 3A4 (Homo sapiens) (UniProt P08684)
Test: qHTS Assay for Activators of Cytochrome P450 3A4 (AID 885); note: nearly all actives have a fitted effect of over 65% in size
Conditions: recombinant CYP3A4, Luciferin-PPXE luminescence, 60 min; series mostly up to 57.1 µM
Procedure, shortened: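 Using 20nM recombinant human CYP3A4 in potassium phosphate (200mM), substrate Luciferin-PPXE at 25uM, luminescent luciferin detection followed a 60-min RT NADPH reaction; data scaled to 57 uM ketoconazole.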

Cytochrome P450 3A4 (Homo sapiens), sequence (P08684 whole entry, looked up): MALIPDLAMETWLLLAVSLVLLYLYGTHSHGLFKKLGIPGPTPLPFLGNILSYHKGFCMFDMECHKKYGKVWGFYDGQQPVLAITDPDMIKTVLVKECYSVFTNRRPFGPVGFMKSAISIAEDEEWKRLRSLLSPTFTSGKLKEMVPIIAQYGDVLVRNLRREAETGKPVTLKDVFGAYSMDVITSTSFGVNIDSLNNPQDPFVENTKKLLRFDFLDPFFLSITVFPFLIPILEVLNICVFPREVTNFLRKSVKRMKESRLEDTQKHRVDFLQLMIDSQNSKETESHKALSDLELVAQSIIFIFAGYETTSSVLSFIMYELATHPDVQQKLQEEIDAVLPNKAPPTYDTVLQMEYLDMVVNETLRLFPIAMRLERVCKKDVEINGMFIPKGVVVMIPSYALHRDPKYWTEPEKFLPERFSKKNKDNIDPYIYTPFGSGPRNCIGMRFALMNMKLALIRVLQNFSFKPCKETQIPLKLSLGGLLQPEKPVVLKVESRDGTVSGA

Potency, inactive:
O=C(/C=C/c1ccc(O)cc1)c1cccs1
COc1c2ccoc2cc2oc(C)cc(=O)c12
COC(=O)CC1C(C)(C)C(=O)C2CC3C4=CC(=O)OC(c5ccoc5)[C@]4(C)CCC3[C@@]1(C)C2=O (some centres undefined)
COc1cc2c(C)c3c4c(cc(OC)c(OC)c4c2cc1OC)CCN3C
CC(=O)OC1CC2C(C)(C)C(=O)CC[C@]2(C)C2CC[C@]3(C)C(=CC(=O)OC3c3ccoc3)[C@]12C (some centres undefined)
COc1cc2c(C=O)c3c4c(cc(OC)c(OC)c4c2cc1OC)CCN3C
COc1cc(OC)c2c(=O)c(-c3ccccc3)coc2c1
C=C1C(=O)OC2C[C@@]3(C)CCCC(C)C3=CC12 (some centres undefined)
C=C1CCC2C(CC2(C)C)C(=O)CCC1O (centres undefined)
CC(=O)OC1CC(OC(C)=O)[C@]2(C)C(CC(OC(C)=O)[C@@]3(C)C4=CC(=O)OC(c5ccoc5)[C@]4(C)CCC32)C1(C)C (some centres undefined)
CC1CC2C3CCC4=CC(=O)C=C[C@@]4(C)[C@]3(F)C(O)C[C@]2(C)[C@]1(O)C(=O)COP(=O)(O)O (some centres undefined)
CCC(=O)O[C@H]1C(O[C@@H]2C(C)[C@H](O[C@H]3C[C@@](C)(OC)C(O)C(C)O3)C(C)C(=O)OC(CC)[C@@](C)(O)C(O)[C@H](C)C(=O)C(C)C[C@]2(C)O)OC(C)CC1N(C)C (some centres undefined)
CN(C)c1ccc(O)c2c1C[C@@H]1C[C@H]3C(N(C)C)C(=O)C(C(N)=O)=C(O)[C@@]3(O)C(=O)C1=C2O (some centres undefined)
COC(=O)CCC(C)C1CCC2C3C(C[C@H](O)C12C)C1(C)CC[C@@H](O)CC1C[C@H]3O (some centres undefined)
